Wnt act – activates Wnt/beta-catenin signaling in a reporter cell assay; actives 1.2% (n = 300,000); activation, % at 9.35 µM; activator, plate reader; AID 743398; in the data active = activation above about 30%, passing the limit was not always enough; inconclusive = no clear call, values can overlap the other calls;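 also: 0% = neutral control wells and 100% = positive control wells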
FXN GAA850 act – frataxin GAA850 promoter activation; HEK293 lucGAA850 FXN promoter luciferase reporter, 24 h; percent of 10 µM SAHA response; activation, % at 6 µM; actives 0.56% (n = 360,000);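 active = activation above the average of all compounds screened plus 3 SD, cutoff fixed separately per campaign, cut at about 7.5% in these data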;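 also: 0% = DMSO wells and 100% = 10 µM SAHA wells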
esBAF inh – SWI/SNF esBAF complex inhibition; reporter increase, % at 12.5 µM; mouse ES cells, Bmi1-luciferase knock-in reporter, 24 h; 100% = twice the neutral-well signal; actives 2% (n = 350,000); in the data active = activation above about 40%; inconclusive = no clear call, values can overlap the other calls;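 also: 0% = median of the plate's neutral control wells and 100% = double that signal; a rise in the Bmi1 reporter signal indicates esBAF inhibition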
MITF TRPM1 HTS – increases MITF-driven TRPM1 promoter luciferase signal; SK-MEL-5 TRPM1-promoter luciferase, 24 h; % of positive control, neutral wells = 0; activation, % at 12.5 µM; actives 0.75% (n = 300,000); AID 588334;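 active = mean activation of at least 80% with every replicate also reaching 80%; inconclusive = mean reaches 80% but some replicate falls short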;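 also: 0% = neutral control wells and 100% = parthenolide positive control wells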
AHR act – activates the human aryl hydrocarbon receptor | activation, % at 5 µM | actives 2.5% (n = 320,000) | P35869 | AHR-responsive luciferase reporter cells, luminescence | AID 2796; in the data active = activation above about 47%;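 also: 0% = vehicle wells and 100% = reference agonist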
Starred values were filed as active, the others as inactive; ? = inconclusive; . = not tested or not shown. The list is not random: actives were taken first. Their share in the collection is about 4.2%.

SMILES	Wnt act	FXN GAA850 act	esBAF inh	MITF TRPM1 HTS	AHR act
CC(NC(=O)/C(C#N)=C/c1ccc(N2CCOCC2)cc1)c1ccccc1 (stereo not drawn)	-3	0	-3	17	47*
CCCSc1nc2c(cnn2-c2ccccc2)c(=O)[nH]1	-3	1	-10	-5	44
NC(=O)NC(=O)C(Nc1ccc(N2CCCCC2)cc1)c1ccccc1 (stereo not drawn)	9	-3	51*	20	14
Cc1ccccc1CSCC(=O)Nc1ccccc1F	8	2	48*	.	0
Nc1nc2c3ccccc3nc(Cc3ccccc3)n2n1	-1	3	3	2	1
CCOC(=O)Cc1c(C)nc2c(-c3ccc(Cl)cc3)c(C)[nH]n2c1=O	-2	0	-10	-12	5
COc1ccc(CC(=O)OCC(=O)c2c[nH]c3ccccc23)cc1	2	2	1	-11	30
C[C@H]1CCCCO[C@@H](CN(C)C(=O)Cc2ccccc2)[C@@H](C)CN([C@@H](C)CO)C(=O)c2cc(NS(=O)(=O)c3cccs3)ccc2O1	.	.	6	.	.
CC(=O)c1ccc(-n2c(SCC(=O)c3c[nH]c4ccccc34)nc3ccccc3c2=O)cc1	45*	-1	.	-9	-6
COc1ccc(N=C2S/C(=C\c3cc(C)n(C)c3C)C(=O)N2CC(C)C)cc1	.	6	2	-1	2
C[C@@H]1CN([C@H](C)CO)C(=O)c2cccc(NC(=O)Nc3ccc(C(F)(F)F)cc3)c2O[C@@H]1CN(C)S(C)(=O)=O	.	.	-2	.	.
N#Cc1ccc(-c2ccc3c(c2)[C@H]2[C@H](CCN2Cc2cncnc2)[C@H](CO)N3)cc1	.	.	4	.	.
N#Cc1ccccc1CSc1nc2ccc(NC(=O)c3ccccc3C(=O)O)cc2s1	-1	5	.	28	50*
CC(=O)Nc1ccc2c(c1)C(=O)N(C)[C@H]1CC[C@H](CC(=O)NCc3ccc(Cl)cc3)O[C@@H]1CO2	.	.	-6	.	.
COc1ccccc1C(=O)Nc1ccc2c(c1)OC[C@H](C)NC[C@H](C)[C@H](OC)CN(C)C2=O	.	.	3	.	.
C[C@H](CO)N1C[C@H](C)[C@H](CN(C)Cc2ccc(C(=O)O)cc2)Oc2ccc(NC(=O)CCC(F)(F)F)cc2CC1=O	.	.	5	.	.
CCCNC(=O)N(C)C[C@@H]1Oc2cc(C#CC(C)(C)O)ccc2S(=O)(=O)N([C@@H](C)CO)C[C@H]1C	.	.	-27	.	.
COc1ccc(NC(=O)Nc2ccc3c(c2)[C@H]2C[C@@H](CC(=O)O)O[C@@H](CO)[C@H]2O3)cc1	.	.	-5	.	.
CCCc1nc2ccc(C)cn2c1Cc1cccc(Cl)c1	2	.	45*	.	.
CC1(C)Cc2c(cnn2-c2cccc(F)c2)C(NC(=O)CCN2CCCC2=O)C1 (stereo not drawn)	0	1	4	-4	-3
COc1ccc(-c2cn3ccccc3n2)cc1	0	2	-44	0	1
CCOC(=O)c1c(-c2ccccc2)nc2cc(C)ccn12	21	6	52*	.	-6
Nn1c(CSc2nc3ccccc3o2)nnc1CSc1nc2ccccc2o1	-2	-2	-6	-8	14
COc1ccc(S(=O)(=O)N[C@@H]2C=C[C@H](CC(=O)O)O[C@H]2CO)cc1	.	.	0	.	.
C[C@H]1CN([C@@H](C)CO)C(=O)c2c(c3ccccc3n2C)-c2ccccc2CO[C@@H]1CN(C)CC1CC1	.	.	-6	.	.
SMILES	Wnt act	FXN GAA850 act	esBAF inh	MITF TRPM1 HTS	AHR act
O=C(C[C@@H]1CC[C@H]2[C@@H](COC[C@@H](O)CN2Cc2ccccc2F)O1)NC1CCC1	.	.	0	.	.
CCOC(=O)c1c(C)[nH]c(C(=O)COC(=O)C2(C)CC2(Cl)Cl)c1C (stereo not drawn)	50*	5	76*	78	4
O=[N+]([O-])c1ccc(O)c(C=Nc2ccc3c(c2)OCO3)c1	34*	5	41*	7	45
O=C(CC(C(=O)O)c1ccccc1)c1cccs1 (stereo not drawn)	0	-1	.	.	-1
Cc1cc(C)cc(NC(=S)Nc2cccc3ccccc23)c1	-15	-1	-1	-19	69*
O=C(Nc1cnccn1)Nc1ccccc1F	3	2	.	18	61*
c1ccc(-c2ccc(OCCOCCn3cncn3)cc2)cc1	.	4	62*	68	-7
COc1cc(C=O)ccc1OCc1ccc(Cl)nc1	38*	4	63*	64	-1
Nc1ccc2nc(-c3cccnc3)[nH]c2c1	3	0	.	3	13
CCOc1nc(-c2ccncc2)nc2ccccc12	0	3	-8	.	114*
